# This is a sample that favours compounds with a hit; in the whole collection about 4.1% have one here.
# PRMT1 FP inh – PRMT1 methyltransferase inhibitors, primary screen, biochemical, fluorescence polarization; actives 1.3% (n = 370,000); recombinant PRMT1, activity-based probe fluorescence polarization; inhibition, % at 2.79 µM;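 active = inhibition above about 21% made by adding two undisclosed values, limit read from the data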
# LEDGF integ inh – blockers of LEDGF/p75-dependent integrase strand transfer – biochemical, TR-FRET, high throughput, primary screen | HIV-1 integrase (with human LEDGF/p75) | TR-FRET IN-LEDGF/p75 DNA integration, Eu/Cy5 | inhibition, % at 3.7 µM | actives 0.64% (n = 370,000) | AID 743269, 2014;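 active = inhibition above the screen-wide mean plus 3 SD, cut at about 13% in these data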;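 also: signal is the Cy5 over europium emission ratio at 671 and 618 nm; 0% = plate median of compound wells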
# MBD2 DNA inh – inhibitors of MBD2 binding to methylated DNA, primary screen, biochemical, TR-FRET, DNA-binding domain, human; MBD2 binding to methylated oligonucleotide; Methyl-CpG-binding domain protein 2 (Homo sapiens), Q9UBB5; actives 0.31% (n = 370,000); inhibition, % at 4.4 µM; AID 686964, 2013; in the data active = inhibition above about 13%
# Target sequence (Q9UBB5 whole entry, looked up, the tested form may be a part): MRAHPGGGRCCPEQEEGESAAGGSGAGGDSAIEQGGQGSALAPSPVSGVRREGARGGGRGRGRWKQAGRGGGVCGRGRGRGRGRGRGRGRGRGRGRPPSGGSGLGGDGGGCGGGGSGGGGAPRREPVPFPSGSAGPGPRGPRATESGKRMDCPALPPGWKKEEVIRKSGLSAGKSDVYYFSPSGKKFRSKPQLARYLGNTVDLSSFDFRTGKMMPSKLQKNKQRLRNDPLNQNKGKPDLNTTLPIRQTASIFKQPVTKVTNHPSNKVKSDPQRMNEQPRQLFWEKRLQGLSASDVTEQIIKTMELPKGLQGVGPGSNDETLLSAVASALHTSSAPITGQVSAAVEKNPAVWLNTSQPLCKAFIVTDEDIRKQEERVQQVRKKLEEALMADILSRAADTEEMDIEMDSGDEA
# ABHD5 PLIN5 PPI – ABHD5-PLIN5 interaction inhibitors, primary screen, cell lysate, split luciferase complementation, luminescence; Perilipin-5 (Homo sapiens) + 1-acylglycerol-3-phosphate O-acyltransferase ABHD5 (Homo …; actives 0.78% (n = 360,000); inhibition, % at 4 µM; Split G. princeps luciferase complementation, 4 h;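 active = inhibition above the mean inhibition across every tested compound plus 3 SD, cut at about 22% in these data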;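 also: 0% = DMSO only wells and the 100% control is not disclosed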
# UHRF1 MBD2 ctr – UHRF1 methylated DNA binding inhibitors, primary screen, counter-screen for MBD2 inhibitor project, biochemical, TR-FRET, human UHRF1, single concentration; E3 ubiquitin-protein ligase UHRF1 (Homo sapiens), Q96T88; inhibition, % at 4.4 µM; actives 0.75% (n = 370,000); UHRF1 binding to methylated oligo; in the data active = inhibition above about 21%;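 also: UHRF1 SRA domain binding a hemimethylated CpG hairpin DNA probe; 0% = median of test compound wells and 100% = reference inhibitor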
# rCAG binder – binders of r(CAG) RNA repeats, primary screen, biochemical, fluorescence. r(CAG) RNA repeat, TO-PRO-1 dye displacement fluorescence. inhibition, % at 3 µM. actives 1.3% (n = 370,000). AID 651821, 2012;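 active = inhibition above the plate cutoff, the mean of all test compounds on that plate plus 3 SD, cut at about 35% in these data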;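 also: 0% = DMSO alone and 100% = 100 µM mitoxantrone as full dye displacement; higher means more dye released from RNA so lower well fluorescence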
# ABHD5 PLIN5 conf – ABHD5-PLIN5 interaction inhibitors, confirmation, biochemical, luminescence. shares compounds with ABHD5 PLIN5 PPI. inhibition, % at 4 µM. actives 67% (n = 2,200). AID 651612, 2012; in the data active = inhibition above about 23%;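 also: 0% = DMSO vehicle wells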
# HNF4 counter – HNF4 dimerization inhibitors, counter-screen for ABHD5-PLIN5 interaction inhibitor project, biochemical, split-luciferase complementation, luminescence; shares compounds with ABHD5 PLIN5 PPI; inhibition, % at 4 µM; actives 77% (n = 2,200); AID 651674, 2012;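 active = mean inhibition across replicate wells exceeding the computed hit threshold, cut at about 13% in these data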;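 also: light from luciferase halves that rejoin when HNF4 fusion proteins dimerize; 0% = DMSO only wells and the 100% control is not given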
# * marks the source's active call; other numbers are inactive results; nt = no result shown.
SMILES,PRMT1 FP inh,LEDGF integ inh,MBD2 DNA inh,ABHD5 PLIN5 PPI,UHRF1 MBD2 ctr,rCAG binder,ABHD5 PLIN5 conf,HNF4 counter
COC(=O)Cc1nnn2c1CC(OC)c1ccccc1-2 (configuration not stated),-10,1,-2,nt,0,3,nt,nt
COC(=O)C1=C(C)NC2=C(C(=O)CCC2)C1c1ccc(-c2ccsc2C(=O)OC)o1 (configuration not stated),1,0,4,24*,-2,1,8,10
CN(C)c1ccc(-n2cccc2/C=C/[N+](=O)[O-])cc1,3,-6,-3,52*,6,3,82*,71*
O=C1C(=Cc2cccc(F)c2)Cc2ccccc21,-2,5,-1,24*,-5,4,28*,23*
Cn1c2ccccc2c2ccc3c(c21)C(=O)C=CC3=O,10,3,-9,6,-9,33,nt,nt
O=c1c(C(c2ccc(O)cc2)c2c(O)nc3n(c2=O)CCS3)c(O)nc2n1CCS2,19,0,1,53*,4,3,90*,79*
CCc1nnc(NS(=O)(=O)c2ccc(NC(=O)c3ccccc3C)cc2)s1,0,4,1,-6,2,23,nt,nt
O=C(O)c1cccc(Nc2nc(C(F)(F)F)nc3ccccc23)c1,2,3,1,3,-2,15,nt,nt
Cc1ccc(C(=O)N2CCC[C@@H]2C(=O)N2CCC[C@@H]2C(=O)NCc2ccccc2)cc1,2,1,2,nt,5,-1,nt,nt
CCN1CC(=O)Nc2cc(S(=O)(=O)N3CCOCC3)ccc21,-1,-4,-3,32*,-1,-4,49*,46*
COC(=O)CSc1nnc(-c2ccc(NS(=O)(=O)c3c(C(C)C)cc(C(C)C)cc3C(C)C)cc2)o1,-1,-2,-1,nt,-2,22,nt,nt
O=c1[nH][nH]c2c1[C@H](c1ccc(F)cc1)O[C@H](C1CCCCC1)C2,1,0,-1,28*,-6,14,9,26*
Fc1ccc(Cn2ccc3ccc(-c4ccc5ccn(Cc6ccccc6)c5c4)cc32)cc1,9,3,0,nt,-5,17,nt,nt
O=C(/C=C/c1cn(-c2ccccc2)nc1-c1cccs1)NCCN1CCOCC1,9,0,6,32*,4,3,11,6
Cc1nc([N+](=O)[O-])c(Br)n1Cc1ccc(Cl)c(Cl)c1,-2,-2,-5,24*,-2,0,35*,38*
N#C/C(=C/c1ccc(N2CCOCC2)o1)c1ccc(Cl)cc1,16,-2,-2,60*,-2,9,52*,106*
Cc1sc2nc(SCC(=O)Nc3c(C)n(C)n(-c4ccccc4)c3=O)n(C)c(=O)c2c1C,4,3,-5,24*,-3,0,0,0
COc1ccc(NS(=O)(=O)c2ccc(C)c(C(=O)NCCCN3CCCC3=O)c2)cc1,0,3,5,23*,-3,8,4,3
C(=N\Nc1nc(-c2ccccc2)cs1)/c1ccncc1,4,-2,1,0,-3,6,nt,nt
O=c1[nH]c(C2CCN(S(=O)(=O)c3ccc(S(=O)(=O)NC4CC4)cc3)CC2)nc2c1nnn2Cc1ccc(F)cc1,4,3,-4,28*,2,9,48*,3
COc1ccc(C)cc1-n1c(C)cc(C=O)c1C,2,-6,0,5,5,-5,nt,nt
O=C(C=Cc1ccccc1)c1ccc([N+](=O)[O-])cc1,-1,1,1,67*,0,3,95*,91*
CCOc1cc(CNCCCN2CCOCC2)cc(Br)c1OCc1ccccc1Cl,2,1,5,30*,1,-7,10,17*
COC1=C[C@H](C(=O)NCc2ccc(Br)cc2)C(C)C(c2ccccc2)CC1=O (some centres not stated),-2,-3,3,nt,-2,5,nt,nt
CCC(C(=O)Nc1cnccn1)c1ccccc1 (configuration not stated),1,-3,4,-3,1,-2,nt,nt
SMILES,PRMT1 FP inh,LEDGF integ inh,MBD2 DNA inh,ABHD5 PLIN5 PPI,UHRF1 MBD2 ctr,rCAG binder,ABHD5 PLIN5 conf,HNF4 counter
O=C(Nc1c(-c2ccc3c(c2)OCO3)[nH][nH]c1=O)c1ccccc1,0,7,1,-4,9,3,nt,nt
COc1cc2c(cc1OC)C(=O)C(c1ccc3c(c1)OCO3)CC2 (configuration not stated),0,-1,-2,2,3,-2,nt,nt
COc1ccc2c(c1)/C(=C\c1cccc(/C=C3/C(=O)Nc4ccc(OC)cc43)n1)C(=O)N2,-1,-3,1,51*,-2,13,100*,98*
COc1ccc(Oc2c(-c3cccs3)cnn(-c3ccc(C)cc3)c2=O)cc1,2,-1,-5,nt,-3,nt,nt,nt
CC(C)CN(CC(C)C)C(=O)c1ccc2c(c1)NC(=O)C(C)(C)O2,2,-3,0,nt,2,-2,nt,nt
CCCCCCCCCCCCCCCCn1cc[n+](C)c1,2,3,-1,32*,10,4,7,11
Cc1ccc2c(c1)N(CCCC(=O)NCc1c(F)cccc1F)C(=O)CO2,-2,-3,-1,nt,1,-1,nt,nt
O=C(/C=C/c1cc(Br)ccc1O)c1ccco1,3,3,5,82*,-2,8,98*,97*
CN1CCCCC(NC(=O)COCc2ccccc2)C1=O (configuration not stated),-3,6,-8,nt,-1,2,nt,nt
COC(=O)c1ccc(O)cc1,5,3,0,2,0,-2,nt,nt
O=C(CSc1nnc(-c2ccncc2)n1Cc1ccco1)c1ccc(Cl)cc1,7,-3,0,32*,0,8,18,29*
O=C(NCCCCC(NC(=O)c1ccccc1)C(=O)O)OCc1ccccc1 (configuration not stated),0,1,1,nt,1,7,nt,nt
COc1ccc(-n2c(N)c(C(=O)NCc3ccco3)c3nc4ccccc4nc32)cc1,8,6,-9,33*,-7,14,31*,32*
COc1cc(/C=C/c2cc(C(F)(F)F)[nH]c(=O)n2)cc(OC)c1OC,2,0,0,31*,1,5,47*,43*

# Screening results from PubChem.
